# According to PubChem BioAssay (EPA / NIEHS):
# The source made the active and inactive calls. How the source made its calls: active means hit-call score of the fitted dose curve at least 0.9, where 1 is the maximum; inactive means score below 0.9.
# Legend:
# [1] = CCTE_Padilla_ZF_Score.Position: CCTE's 144 Hour Post-fertilization zebrafish Assay Score for Position, Padilla Lab (AID 2284409)
# Summary of the method: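 Wild-type zebrafish embryos (with chorions) exposed singly from 6–8 hpf in sealed wells of Hanks' solution at 26C, rinsed at 5 dpf. At 6 dpf, blinded assessors scored abnormal water-column position by brightfield stereomicroscopy, relative to DMSO.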
# [2] = CCTE_Padilla_ZF_Score.Living: CCTE's 144 Hour Post-fertilization zebrafish Assay Score for Viability, Padilla Lab (AID 2284410);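 further: larval death at 6 dpf judged by absent heartbeat or coagulation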
# Summary of the method: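 Mortality at 6 dpf, judged as absent heartbeat or coagulation by two blinded observers, after sealed static exposure beginning at 6–8 hpf at 26C. Larvae were rinsed free of chemical at 5 dpf, and activity was fitted relative to DMSO.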
# [3] = CCTE_Padilla_ZF_Score.General: CCTE's 144 Hour Post-fertilization zebrafish Assay Score for General Malformation, Padilla Lab (AID 2284411)
# Summary of the method: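 Malformation, death and hatching were scored at 6 dpf by two blinded observers under a stereo microscope. Embryos were dosed singly from 6-8 hpf in sealed plates of 10% Hanks' at 26C and rinsed on 5 dpf; DMSO baseline.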
# [4] = CCTE_Padilla_ZF_Score.Tail: CCTE's 144 Hour Post-fertilization zebrafish Assay Score for Tail Malformation, Padilla Lab (AID 2284414)
# Description: CCTE_Padilla_ZF_Phenotype_Score is a whole embryo, multiplexed assay using zebrafish ova exposed for 144 hours post fertilization on a 96-well plate.CCTE_Padilla_ZF_Score.Tail is one of one assay component(s) measured or calculated from the CCTE_Padilla_ZF_Phenotype_Score assay. It is designed to make measurements of zebrafish development as detected with brightfield microscopy of developing zebrafish embryos.Data from the assay component CCTE_Padilla_ZF_Score.Tail was analyzed into 1 assay endpoints. This assay endpoint, CCTE_Padilla_ZF_Score.Tail, was analyzed in the positive analysis fitting direction relative to DMSO as the negative control and baseline of activity. Using a type of viability reporter, gain-of-signal activity can be used to understand changes in developmentals as they relate to the whole embryo. To generalize the intended target to other relatable targets, this assay endpoint is annotated to the zebrafish development intended target family, where the subfamily is lower trunk morphogenesis.
# Zebrafish husbandry: Wild type adult zebrafish (Danio rerio; undefined outbred stock obtained from Aquatic Research Organisms, Hampton, NH, 03842) were housed in an AAALAC-approved animal facility at 28C with a 14:10 h light: dark cycle (lights on at 08:30 h). […]
# [5] = CCTE_Padilla_ZF_Score.Blood_pooling: CCTE's 144 Hour Post-fertilization zebrafish Assay Score for Blood Pooling, Padilla Lab (AID 2284415)
# Summary of the method: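 Blood pooling was scored at 6 dpf under a stereo microscope by two blinded assessors, fitted upward against DMSO. Single embryos were dosed at 6–8 hpf in 10% Hanks', kept sealed at 26C (14:10 h cycle) and rinsed at 5 dpf.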
# [6] = CCTE_Padilla_ZF_Score.Any: CCTE's 144 Hour Post-fertilization zebrafish Assay Score for Any Mortality or Malformation, Padilla Lab (AID 2284416)
# Summary of the method: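 Wild-type zebrafish embryos with chorions, one per well in 10% Hanks' from 6–8 hpf, dosed in sealed plates at 26 C, 14:10 h light:dark; rinsed at 5 dpf; blinded scoring at 6 dpf for death or malformation, versus DMSO.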
smiles,measurement,setting,value
CCNS(=O)(=O)C(F)(F)C(F)(F)C(F)(F)C(F)(F)C(F)(F)C(F)(F)C(F)(F)C(F)(F)F,outcome,[1],inactive
same,AC50,[2],22.2 µM (active)
same,AC50,[3],3.11 µM (active)
same,outcome,[4],inactive
same,outcome,[5],inactive
same,AC50,[6],3.96 µM (active)
